{"source": "ChEMBL document CHEMBL4513146", "about": "“CO-ADD screening of Karazin Kharkiv National University (Ukraine) compounds”", "note": "Measured potencies and affinities stand elsewhere."}
{"system": "Staphylococcus aureus", "conditions": "Concentration 32 ug.mL-1;; ASSAY_TEST Inhibition of Bacterial Growth; detection method Absorption (OD600); MEDIA CAMHB; plate type 384well; NBS; CORNING #3640; time 18 hr", "units": {"Inhibition": "%"}}
{"smiles": "COc1ccc(CNC(=O)Cn2nc3c4cc(-c5ccc(OC)cc5)nn4ccn3c2=O)cc1", "Inhibition": -1.74}
{"smiles": "Cc1ccc(Oc2nc3ccccc3n3c(=O)n(CC(=O)Nc4cccc(C(F)(F)F)c4)nc23)cc1", "Inhibition": 0.5}
{"smiles": "CC(C)(C)Sc1ccc2nn(CC(=O)Nc3ccccc3Cl)c(=O)n2n1", "Inhibition": 7.11}
{"smiles": "CC(C)c1nnc2c(=O)n(CC(=O)Nc3ccc4c(c3)OCO4)c3ccccc3n12", "Inhibition": -1.02}
{"smiles": "CCc1nnc2c(S(=O)(=O)N(Cc3cccc(F)c3)c3ccc(F)cc3)cccn12", "Inhibition": -7.77}
{"smiles": "COc1ccc(C(C)NC(=O)CCc2nnc3ccc(-c4ccc(C)c(C)c4)nn23)cc1OC", "note": "(stereo not given)", "Inhibition": 7.27}
{"smiles": "CCc1ccc(N(Cc2cccc(Cl)c2)S(=O)(=O)c2cccn3c(C)nnc23)cc1", "Inhibition": 10.13}
{"smiles": "N#CCn1nc2n(Cc3ccccc3)c(=O)c3ccc(C(=O)NC4CCCCC4)cc3n2c1=O", "Inhibition": -2.91}
{"smiles": "O=C(Cn1nc2c(SC3CCCCC3)nccn2c1=O)Nc1cccc(Cl)c1", "Inhibition": -15.22}
{"smiles": "Cc1nnc2c(=O)n(CC(=O)Nc3cccc(F)c3)c3ccccc3n12", "Inhibition": 14.13}
{"smiles": "CC1CCc2c(sc3ncn4c(=O)n(CC(=O)Nc5ccc6c(c5)CCC6)nc4c23)C1", "note": "(stereo not given)", "Inhibition": 4.65}
{"smiles": "CCc1nnc2c(=O)n(CC(=O)Nc3ccc(NC(C)=O)cc3)c3ccccc3n12", "Inhibition": 1.89}
{"smiles": "Cc1ccc(-c2ccc3nn(CC(=O)Nc4ccc(C#N)cc4)c(=O)n3n2)cc1C", "Inhibition": 8.65}
{"smiles": "O=C(Cn1nc2c3c4c(sc3ncn2c1=O)CCCC4)N1CCc2ccccc2C1", "Inhibition": 0.97}
{"smiles": "COc1ccccc1-n1ccn2c(SCC(=O)Nc3ccc(C)c(F)c3)nnc2c1=O", "Inhibition": 12}
{"smiles": "COc1ccc(N(Cc2cc(F)cc(F)c2)S(=O)(=O)c2ccc3nnc(C)n3c2)cc1", "Inhibition": 12.66}
{"smiles": "CCCCc1ccc(NC(=O)Cn2nc3c(N4CCSCC4)nc4ccccc4n3c2=O)cc1", "Inhibition": 10.09}
{"smiles": "Cc1cc(C)cc(N(Cc2ccccc2)S(=O)(=O)c2cccn3cnnc23)c1", "Inhibition": -25.73}
{"smiles": "Cc1ccc(CNC(=O)CSc2nnc3c(=O)n(-c4ccccc4)ccn23)cc1", "Inhibition": 12.76}
{"smiles": "Cc1cc(Nc2ccc(F)cc2)nc2nn(Cc3cccc(C#N)c3)c(=O)n12", "Inhibition": -3.76}
{"smiles": "CCOc1ccc(NC(=O)CSc2nnc3c(=O)n(-c4ccc(OCC)cc4)ccn23)cc1", "Inhibition": 16.17}
{"smiles": "CCc1nnc2c(S(=O)(=O)N(Cc3cccc(C)c3)c3cccc(Cl)c3)cccn12", "Inhibition": 2.53}
{"smiles": "COc1ccc(-c2cc3c4nnc(SCC(=O)Nc5ccc(C)cc5Cl)n4ccn3n2)cc1", "Inhibition": 2.3}
{"smiles": "CSc1cccc(NC(=O)Cn2c(=O)c3nnc(C(C)C)n3c3ccccc32)c1", "Inhibition": 14.38}
{"smiles": "COc1ccc(-c2cc3c4nnc(SCC(=O)NCc5cccc(OC)c5OC)n4ccn3n2)cc1", "Inhibition": 4.12}
{"smiles": "CCOc1ccccc1NC(=O)Cn1nc2c(N3CCN(c4ccccc4)CC3)nccn2c1=O", "Inhibition": 1.85}
{"smiles": "O=C(Cn1nc2c(Oc3ccccc3)nccn2c1=O)Nc1ccccc1Cl", "Inhibition": 6.14}
{"smiles": "CSc1cccc(NC(=O)Cn2nc3ccc(-c4ccccc4)nn3c2=O)c1", "Inhibition": -12.73}
{"smiles": "Cc1[nH]c2ccccc2c1C(=O)CSc1nnc2c(=O)n(-c3ccc(F)c(F)c3)ccn12", "Inhibition": 13.1}
{"smiles": "O=C(CSc1nnc2c(=O)n(-c3ccc(F)c(F)c3)ccn12)c1ccccc1Cl", "Inhibition": 3.6}
{"smiles": "C=Cc1ccc(CN(c2ccc(CC)cc2)S(=O)(=O)c2cccn3c(C)nnc23)cc1", "Inhibition": 9.91}
{"smiles": "Cc1ccc(NC(=O)Cn2nc3ccc(SC4CCCCC4)nn3c2=O)cc1", "Inhibition": -13.21}
{"smiles": "Cc1ccc(-c2ccc3nn(CC(=O)Nc4ccc(Br)cc4)c(=O)n3n2)cc1C", "Inhibition": 15.41}
{"smiles": "CCc1cccc(NC(=O)Cn2nc3ccc(SC(C)C)nn3c2=O)c1", "Inhibition": 3.75}
{"smiles": "COc1ccc(CNC(=O)Cn2nc3c4cc(-c5ccc(C)c(C)c5)nn4ccn3c2=O)cc1", "Inhibition": 6.21}
{"smiles": "O=C(Cn1nc2c(Sc3ccccc3)nccn2c1=O)Nc1cc(F)ccc1F", "Inhibition": 0.01}
{"smiles": "CCOc1ccccc1NC(=O)Cn1nc2c(Sc3ccc(C)cc3C)nccn2c1=O", "Inhibition": 2.42}
{"smiles": "Cc1cccc(NC(=O)CSc2nnc3c4cc(-c5ccccc5)nn4ccn23)c1C", "Inhibition": -15.85}
{"smiles": "CC(C)c1nnc2c(SCC(=O)Nc3ccccc3Br)nc3ccccc3n12", "Inhibition": 6.58}
{"smiles": "Cc1ccc(-c2cc3c4nnc(SCC(=O)Nc5ccc(C#N)cc5)n4ccn3n2)cc1", "Inhibition": -4.94}
{"system": "Escherichia coli", "conditions": "Concentration 32 ug.mL-1;; ASSAY_TEST Inhibition of Bacterial Growth; detection method Absorption (OD600); MEDIA CAMHB; plate type 384well; NBS; CORNING #3640; time 18 hr", "units": {"Inhibition": "%"}}
{"smiles": "COc1ccc(CNC(=O)Cn2nc3c4cc(-c5ccc(OC)cc5)nn4ccn3c2=O)cc1", "Inhibition": -1.87}
{"smiles": "Cc1ccc(Oc2nc3ccccc3n3c(=O)n(CC(=O)Nc4cccc(C(F)(F)F)c4)nc23)cc1", "Inhibition": -3.3}
{"smiles": "CC(C)(C)Sc1ccc2nn(CC(=O)Nc3ccccc3Cl)c(=O)n2n1", "Inhibition": -2.79}
{"smiles": "CC(C)c1nnc2c(=O)n(CC(=O)Nc3ccc4c(c3)OCO4)c3ccccc3n12", "Inhibition": -3.49}
{"smiles": "CCc1nnc2c(S(=O)(=O)N(Cc3cccc(F)c3)c3ccc(F)cc3)cccn12", "Inhibition": -5}
{"smiles": "COc1ccc(C(C)NC(=O)CCc2nnc3ccc(-c4ccc(C)c(C)c4)nn23)cc1OC", "note": "(stereo not given)", "Inhibition": -3.17}
{"smiles": "CCc1ccc(N(Cc2cccc(Cl)c2)S(=O)(=O)c2cccn3c(C)nnc23)cc1", "Inhibition": -1.93}
{"smiles": "N#CCn1nc2n(Cc3ccccc3)c(=O)c3ccc(C(=O)NC4CCCCC4)cc3n2c1=O", "Inhibition": -12.22}
{"smiles": "O=C(Cn1nc2c(SC3CCCCC3)nccn2c1=O)Nc1cccc(Cl)c1", "Inhibition": -17.9}
{"smiles": "Cc1nnc2c(=O)n(CC(=O)Nc3cccc(F)c3)c3ccccc3n12", "Inhibition": 2.22}
{"smiles": "CC1CCc2c(sc3ncn4c(=O)n(CC(=O)Nc5ccc6c(c5)CCC6)nc4c23)C1", "note": "(stereo not given)", "Inhibition": -2.81}
{"smiles": "CCc1nnc2c(=O)n(CC(=O)Nc3ccc(NC(C)=O)cc3)c3ccccc3n12", "Inhibition": -3.04}
{"smiles": "Cc1ccc(-c2ccc3nn(CC(=O)Nc4ccc(C#N)cc4)c(=O)n3n2)cc1C", "Inhibition": 0.46}
{"smiles": "O=C(Cn1nc2c3c4c(sc3ncn2c1=O)CCCC4)N1CCc2ccccc2C1", "Inhibition": 2.08}
{"smiles": "COc1ccccc1-n1ccn2c(SCC(=O)Nc3ccc(C)c(F)c3)nnc2c1=O", "Inhibition": -1.35}
{"smiles": "COc1ccc(N(Cc2cc(F)cc(F)c2)S(=O)(=O)c2ccc3nnc(C)n3c2)cc1", "Inhibition": -2.53}
{"smiles": "CCCCc1ccc(NC(=O)Cn2nc3c(N4CCSCC4)nc4ccccc4n3c2=O)cc1", "Inhibition": 1.07}
{"smiles": "Cc1cc(C)cc(N(Cc2ccccc2)S(=O)(=O)c2cccn3cnnc23)c1", "Inhibition": -13.66}
{"smiles": "Cc1ccc(CNC(=O)CSc2nnc3c(=O)n(-c4ccccc4)ccn23)cc1", "Inhibition": 0.71}
{"smiles": "Cc1cc(Nc2ccc(F)cc2)nc2nn(Cc3cccc(C#N)c3)c(=O)n12", "Inhibition": -11.43}
{"smiles": "CCOc1ccc(NC(=O)CSc2nnc3c(=O)n(-c4ccc(OCC)cc4)ccn23)cc1", "Inhibition": -1.04}
{"smiles": "CCc1nnc2c(S(=O)(=O)N(Cc3cccc(C)c3)c3cccc(Cl)c3)cccn12", "Inhibition": -7.38}
{"smiles": "COc1ccc(-c2cc3c4nnc(SCC(=O)Nc5ccc(C)cc5Cl)n4ccn3n2)cc1", "Inhibition": -3.13}
{"smiles": "CSc1cccc(NC(=O)Cn2c(=O)c3nnc(C(C)C)n3c3ccccc32)c1", "Inhibition": 4.25}
{"smiles": "COc1ccc(-c2cc3c4nnc(SCC(=O)NCc5cccc(OC)c5OC)n4ccn3n2)cc1", "Inhibition": -5.71}
{"smiles": "CCOc1ccccc1NC(=O)Cn1nc2c(N3CCN(c4ccccc4)CC3)nccn2c1=O", "Inhibition": -3.13}
{"smiles": "O=C(Cn1nc2c(Oc3ccccc3)nccn2c1=O)Nc1ccccc1Cl", "Inhibition": -6.19}
{"smiles": "CSc1cccc(NC(=O)Cn2nc3ccc(-c4ccccc4)nn3c2=O)c1", "Inhibition": -15.49}
{"smiles": "Cc1[nH]c2ccccc2c1C(=O)CSc1nnc2c(=O)n(-c3ccc(F)c(F)c3)ccn12", "Inhibition": -2.33}
{"smiles": "O=C(CSc1nnc2c(=O)n(-c3ccc(F)c(F)c3)ccn12)c1ccccc1Cl", "Inhibition": -5.26}
{"smiles": "C=Cc1ccc(CN(c2ccc(CC)cc2)S(=O)(=O)c2cccn3c(C)nnc23)cc1", "Inhibition": -2.55}
{"smiles": "Cc1ccc(NC(=O)Cn2nc3ccc(SC4CCCCC4)nn3c2=O)cc1", "Inhibition": -13.34}
{"smiles": "Cc1ccc(-c2ccc3nn(CC(=O)Nc4ccc(Br)cc4)c(=O)n3n2)cc1C", "Inhibition": -2.09}
{"smiles": "CCc1cccc(NC(=O)Cn2nc3ccc(SC(C)C)nn3c2=O)c1", "Inhibition": -0.03}
{"smiles": "COc1ccc(CNC(=O)Cn2nc3c4cc(-c5ccc(C)c(C)c5)nn4ccn3c2=O)cc1", "Inhibition": 2.95}
{"smiles": "O=C(Cn1nc2c(Sc3ccccc3)nccn2c1=O)Nc1cc(F)ccc1F", "Inhibition": -13.52}
{"smiles": "CCOc1ccccc1NC(=O)Cn1nc2c(Sc3ccc(C)cc3C)nccn2c1=O", "Inhibition": 0}
{"smiles": "Cc1cccc(NC(=O)CSc2nnc3c4cc(-c5ccccc5)nn4ccn23)c1C", "Inhibition": -6.36}
{"smiles": "CC(C)c1nnc2c(SCC(=O)Nc3ccccc3Br)nc3ccccc3n12", "Inhibition": -0.85}
{"smiles": "Cc1ccc(-c2cc3c4nnc(SCC(=O)Nc5ccc(C#N)cc5)n4ccn3n2)cc1", "Inhibition": -8.26}
